The record followed here is the supplement of paper PMC3545927.

The list shows a part of the results. No count for the full screen is at hand.

The target in this test is furin, P09958. Nature of the test: furin cleavage Z-score vs untreated control; higher = more cleavage, active = 3.5 or more, inactive = 1 or less, 8 variable residues between constant flanks. In short, it runs like this: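 Abundance of DNA freed from bead-bound 8-mer peptide–cDNA fusions by purified furin was measured as sequencing read counts after PCR adapter tagging. Cutting ran 7.5, 15 or 30 min in 0.01 ml of 50 mM HEPES pH 7.5 with CaCl2 and NaCl at 1:10 enzyme:substrate. The cleavage Z-score expresses these log counts against furin-free reactions after lowess adjustment and median absolute deviation scaling.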
Sequence of furin, P09958 (P09958 whole entry, the tested form may be a part): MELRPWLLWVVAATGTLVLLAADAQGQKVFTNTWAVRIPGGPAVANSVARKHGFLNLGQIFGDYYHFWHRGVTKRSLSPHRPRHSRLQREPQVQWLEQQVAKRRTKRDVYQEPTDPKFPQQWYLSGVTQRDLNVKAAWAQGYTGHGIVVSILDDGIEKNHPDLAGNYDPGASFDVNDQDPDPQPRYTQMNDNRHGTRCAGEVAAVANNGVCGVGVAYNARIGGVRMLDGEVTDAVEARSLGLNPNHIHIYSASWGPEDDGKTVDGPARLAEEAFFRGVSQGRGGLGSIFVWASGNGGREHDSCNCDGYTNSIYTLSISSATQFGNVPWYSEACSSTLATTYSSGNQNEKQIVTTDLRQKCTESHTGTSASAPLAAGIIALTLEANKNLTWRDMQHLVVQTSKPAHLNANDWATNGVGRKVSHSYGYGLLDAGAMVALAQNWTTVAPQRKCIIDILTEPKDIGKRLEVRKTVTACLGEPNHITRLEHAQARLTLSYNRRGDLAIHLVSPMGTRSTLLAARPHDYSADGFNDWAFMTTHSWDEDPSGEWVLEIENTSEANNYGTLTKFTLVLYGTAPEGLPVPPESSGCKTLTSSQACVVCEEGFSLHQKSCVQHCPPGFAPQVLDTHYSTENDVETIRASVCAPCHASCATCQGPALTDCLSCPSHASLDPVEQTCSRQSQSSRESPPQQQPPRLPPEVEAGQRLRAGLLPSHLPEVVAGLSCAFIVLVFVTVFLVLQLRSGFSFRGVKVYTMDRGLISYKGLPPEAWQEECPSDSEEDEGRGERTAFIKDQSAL

For CAPKPQKKNKAGNASASA [HC163], the “furin cleavage Z-score” value reads like this: (7.5 min) -1.39 (inactive); (15 min) -0.337 (inactive); (30 min) -0.509 (inactive).
Regarding CANKRNTNRRAGNASASA [HC166], the “furin cleavage Z-score” value is, setting by setting: (7.5 min) 0.476 (inactive); (15 min) 1.53; (30 min) -0.249 (inactive).
For CAPVPPPRKKAGNASASA [HC1322] the same measures were 0.00444 (inactive), 1.55 and 0.99 (inactive).
For CAPQKKNKRNAGNASASA [HC164] the same measures were 5.11 (active), 6.33 (active) and 5.55 (active).
With CAKKNKRNTNAGNASASA [HC165], the “furin cleavage Z-score” value is 4.17 (active) (7.5 min), 6.77 (active) (15 min) and 5.31 (active) (30 min).
Regarding CAKKMRVWRDAGNASASA [FS-674], the “furin cleavage Z-score” value is, setting by setting: (7.5 min) 4.34 (active); (15 min) 5.37 (active); (30 min) 5.78 (active).
Turning to CAKTTRKKRNAGNASASA [FS-263], the “furin cleavage Z-score” value is 7.57 (active) (7.5 min), 8.3 (active) (15 min) and 5.21 (active) (30 min).
Consider CAYRHRKKRNAGNASASA [FS-902], for which the “furin cleavage Z-score” value runs as follows: (7.5 min) 2.85; (15 min) 1.03; (30 min) -0.551 (inactive).
Regarding CAKKKRMAMAAGNASASA [FS-2867], the “furin cleavage Z-score” value is, setting by setting: (7.5 min) -0.103 (inactive); (15 min) 0.494 (inactive); (30 min) 1.89.
In the same order, the values of CAARLIVFPDAGNASASA [HC1449] are -1.5 (inactive), -0.858 (inactive) and -0.313 (inactive).
In the same order, the values of CAVECCSMSYAGNASASA [HC2012] are 0.483 (inactive), 1.15 and 0.164 (inactive).
In the same order, the values of CAAETHVTGGAGNASASA [HC352] are -0.704 (inactive), -0.0263 (inactive) and -0.814 (inactive).
For CASHITAEAAAGNASASA [HC1250], the “furin cleavage Z-score” value is -0.151 (inactive) (7.5 min), -1.71 (inactive) (15 min) and -1.91 (inactive) (30 min).
In the case of CADNVTPIDTAGNASASA [HC1435], the “furin cleavage Z-score” value is -0.0484 (inactive) (7.5 min), -0.00567 (inactive) (15 min) and -0.908 (inactive) (30 min).
In the same order, the values of CAIASWAIKWAGNASASA [HC515] are -0.183 (inactive), 0.294 (inactive) and -1.7 (inactive).
In the case of CALIHLHQNIAGNASASA [HC505], the “furin cleavage Z-score” value was 0.141 (inactive) (7.5 min), -1.53 (inactive) (15 min) and 0.884 (inactive) (30 min).
With CAVHCCSMSYAGNASASA [HC2015], the “furin cleavage Z-score” value is, setting by setting: (7.5 min) 0.313 (inactive); (15 min) -1.84 (inactive); (30 min) 0.688 (inactive).
With CAPQLPGIPFAGNASASA [HC1161], the “furin cleavage Z-score” value by setting is: (7.5 min) -0.711 (inactive); (15 min) -1.22 (inactive); (30 min) 0.14 (inactive).
Consider CATNPCSGSWAGNASASA [HC1861], for which the “furin cleavage Z-score” value reads like this: (7.5 min) -0.962 (inactive); (15 min) -0.755 (inactive); (30 min) -0.828 (inactive).
On to CAEEVTSTWVAGNASASA [HC2172], for which the “furin cleavage Z-score” value (7.5 min) was -0.33 (inactive), the “furin cleavage Z-score” value (15 min) was 0.0818 (inactive) and the “furin cleavage Z-score” value (30 min) is 0.598 (inactive).
For CAKKMRNKRNAGNASASA [FS-42] the same measures were 10.5 (active), 10.9 (active) and 9.3 (active).
Take CAKTLRTKRNAGNASASA [FS-1352]: the “furin cleavage Z-score” value (7.5 min) was 9.31 (active), the “furin cleavage Z-score” value (15 min) was 8.38 (active) and the “furin cleavage Z-score” value (30 min) was 6.89 (active).
In the same order, the values of CASTPCSAWLAGNASASA [HC2548] are -0.0997 (inactive), -0.849 (inactive) and -0.533 (inactive).
Take CADREVPCHRAGNASASA [HC2431]: the “furin cleavage Z-score” value (7.5 min) is 0.898 (inactive), the “furin cleavage Z-score” value (15 min) turned out to be 1.78 and the “furin cleavage Z-score” value (30 min) came out at 1.29.
For CATTPCSGSWAGNASASA [HC54] the same measures were -0.34 (inactive), -3.09 (inactive) and -0.396 (inactive).
For CAPPCVIGGAAGNASASA [HC444] the same measures were -0.324 (inactive), -0.267 (inactive) and 0.0653 (inactive).
On to CARRRRYEGHAGNASASA [FS-2235], for which the “furin cleavage Z-score” value was 0.411 (inactive) (7.5 min), 0.839 (inactive) (15 min) and -0.246 (inactive) (30 min).
Regarding CARRRRLRTAAGNASASA [FS-1786], the “furin cleavage Z-score” value is, setting by setting: (7.5 min) 2.03; (15 min) 3.9 (active); (30 min) 4.2 (active).
CARRRRLYWGAGNASASA [FS-1787]: the “furin cleavage Z-score” value is, setting by setting: (7.5 min) -0.939 (inactive); (15 min) 0.513 (inactive); (30 min) -1.89 (inactive).
As for CARRRRYALSAGNASASA [FS-2801], the “furin cleavage Z-score” value was 5.16 (active) (7.5 min), 9.42 (active) (15 min) and 8.62 (active) (30 min).
In the case of CARRRRYKKKAGNASASA [FS-2182], the “furin cleavage Z-score” value is -0.133 (inactive) (7.5 min), -0.187 (inactive) (15 min) and -0.000733 (inactive) (30 min).
In the same order, the values of CARRRRYAVAAGNASASA [FS-3232] are 4.58 (active), 6.75 (active) and 6.05 (active).
Regarding CALIARDQLEAGNASASA [HC1587], the “furin cleavage Z-score” value is, setting by setting: (7.5 min) 1.19; (15 min) -0.286 (inactive); (30 min) 0.308 (inactive).
For CAGRSRASRGAGNASASA [FS-1591] the same measures were 0.169 (inactive), 0.355 (inactive) and 0.871 (inactive).
In the same order, the values of CAGTQRLTRAAGNASASA [FS-438] are 5.42 (active), 7.11 (active) and 7.04 (active).
For CAGRDAVILLAGNASASA [HC595] the same measures were -0.947 (inactive), -0.587 (inactive) and -0.719 (inactive).
Consider CAGHSRSRRAAGNASASA [FS-241], for which the “furin cleavage Z-score” value was 9.52 (active) (7.5 min), 9.9 (active) (15 min) and 7.81 (active) (30 min).
In the same order, the values of CAGRSRSRRAAGNASASA [FS-1205] are 11.2 (active), 9.2 (active) and 6.8 (active).
In the same order, the values of CACRARGMRAAGNASASA [FS-15] are -0.759 (inactive), -0.9 (inactive) and -0.752 (inactive).
For CAGRQRKPRPAGNASASA [FS-658] the same measures were -0.103 (inactive), -1.02 (inactive) and -0.398 (inactive).
Regarding CAGRSRRPRLAGNASASA [FS-594], the “furin cleavage Z-score” value is, setting by setting: (7.5 min) 5.82 (active); (15 min) 7.31 (active); (30 min) 7.21 (active).
In the same order, the values of CAMERCSQHLAGNASASA [HC1713] are 1.58, 0.689 (inactive) and 1.89.
For CAIPSRRPRFAGNASASA [FS-255] the same measures were 5.86 (active), 8 (active) and 9.09 (active).
For CAMLSRFGRFAGNASASA [FS-692] the same measures were -0.109 (inactive), 0.852 (inactive) and 3.08.
For the sequence CARLSRPDSGAGNASASA [FS-1749], the “furin cleavage Z-score” value was -0.794 (inactive) (7.5 min), -0.615 (inactive) (15 min) and -0.815 (inactive) (30 min).
For the sequence CARLSRFPRFAGNASASA [FS-490], the “furin cleavage Z-score” value by setting is: (7.5 min) 8.21 (active); (15 min) 11.2 (active); (30 min) 11.1 (active).
